# In PubChem BioAssay AID1030 (National Center for Advancing Translational Sciences (NCATS), 2008):
# Screen size: about 220,000 compounds; about 16,000 (7.3%) were called active. Another 25% or so got no clear call; they are omitted. This excerpt belongs to a sample that is enriched for actives. A number with no mark means an inactive call. The call rests on the fitted dose curve; in most records, active means well fitted inhibition curve with a large enough effect (not every such curve was filed as active); inconclusive means small, poorly fitted or top-dose-only effect, or another doubt; inactive means no such curve, though single readings can be large or run the other way.
# Target: Aldehyde dehydrogenase 1A1 (Homo sapiens) (UniProt P00352)
# Sequence (P00352 whole entry, looked up): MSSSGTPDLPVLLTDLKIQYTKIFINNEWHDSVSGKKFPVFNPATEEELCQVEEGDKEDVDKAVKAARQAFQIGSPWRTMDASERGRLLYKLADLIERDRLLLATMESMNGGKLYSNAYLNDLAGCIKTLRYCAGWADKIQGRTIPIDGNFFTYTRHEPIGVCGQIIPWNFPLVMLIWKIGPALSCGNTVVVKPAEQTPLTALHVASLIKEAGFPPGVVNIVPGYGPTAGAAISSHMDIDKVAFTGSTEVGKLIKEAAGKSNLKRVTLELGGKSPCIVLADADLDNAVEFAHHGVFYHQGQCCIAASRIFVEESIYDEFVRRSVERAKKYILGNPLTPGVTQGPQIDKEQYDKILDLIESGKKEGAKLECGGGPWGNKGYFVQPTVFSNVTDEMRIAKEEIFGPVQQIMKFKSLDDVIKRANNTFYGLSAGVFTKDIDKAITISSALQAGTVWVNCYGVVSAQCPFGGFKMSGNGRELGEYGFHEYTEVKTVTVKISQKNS
# Assay: qHTS Assay for Inhibitors of Aldehyde Dehydrogenase 1 (ALDH1A1);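 on activity, negative = inhibition: plate controls were no enzyme wells and a reference inhibitor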
# Conditions: Purified ALDH1A1, NADH fluorescence, propionaldehyde substrate; series mostly up to 75.3 µM; activity, negative = inhibition: at the top concentration
# Potency means the concentration at half of the fitted maximal effect.
SMILES,"activity, negative = inhibition",Potency
C/C(=N\NC(=O)c1ccccc1C)c1ccc(N2CCOCC2)cc1,5.33%,–
CCOC(=O)C1CCN(c2ccc(C(=O)O)cc2[N+](=O)[O-])CC1,2.01%,–
CC(=O)/C(C)=N/O,4.95%,–
COc1ccc(N=Nc2ccc(O)c(P(=O)(c3ccccc3)c3ccccc3)c2)cc1,6.87%,–
CCCCCCCC[C@@H](O)/C=C/C=C/C=C\[C@@H](O)CCCC(=O)O,12.3%,–
COc1ccc(CC(=O)NCc2nnc(SCC(=O)Nc3nccs3)n2C)cc1,-7.51%,–
Cc1ccc(C(=O)OC(C)CN2CCOCC2)cc1 (stereo not drawn),0.589%,–
O=C(CCc1n[nH]c(=O)[nH]c1=O)N/N=C/c1ccc(Br)o1,-3.34%,–
CC(C)(C)NC(=O)CN(C(=O)c1csnn1)c1ccccc1-c1ccccc1,3.31%,–
COC(=O)C1=C(C)N(C)C(=S)NC1c1cc(OC)ccc1OC (stereo not drawn),5.5%,–
S=c1[nH]ccn1-c1ccc(Cl)cc1,-9.08%,–
Cn1cnnc1Sc1ccc(CN2CCN(C3CCCC3)C(CCO)C2)o1 (stereo not drawn),-6.89%,–
CCOc1ccc(CN2CCN(Cc3ccon3)CC2CCO)cc1 (stereo not drawn),-7.29%,–
CC(C)(C)C1CCc2c(sc3nc(SCC(N)=O)nc(N)c23)C1 (stereo not drawn),-2.86%,–
CN(C)c1nc(N)nc(CSc2nnnn2-c2cccc3ccccc23)n1,–,7.94 µM (active)
COC(=O)C(C)C1Sc2ccccc2NC1=O (stereo not drawn),-1.81%,–
O=C(Cc1ccccc1)NNC1CC(=O)N(c2ccc(Br)cc2)C1=O (stereo not drawn),3.95%,–
COc1ccc(N2CCN(c3ccc([N+](=O)[O-])cc3Cl)CC2)cc1,4.73%,–
C=CCn1c(=N)n(CC(O)COc2ccc(OC)cc2)c2ccccc21 (stereo not drawn),-1.74%,–
CN1CCN(c2nc3c(c(=O)[nH]c(=O)n3C)n2Cc2cccc3ccccc23)CC1,–,25.1 µM (active)
Cc1ccc(Cl)cc1NC(=O)COC(=O)C1CCCCC1,4%,–
COc1cccc(N(Cc2nnc3n2CCCCC3)C(=O)Nc2ccccc2F)c1,0.321%,–
Cc1ccccc1OCc1nnc(SCC(=O)N2c3ccccc3Sc3ccc(Cl)cc32)o1,–,10 µM (active)

SMILES,"activity, negative = inhibition",Potency
CCOc1ccc(N(CC(=O)NCCc2ccc(OC)cc2)S(C)(=O)=O)cc1,-2.6%,–
O=C(O)CC(SCC(=O)Nc1ccc(Br)cc1)C(=O)O (stereo not drawn),-4.63%,–
O=C(NNS(=O)(=O)c1ccc(Cl)cc1)C1CCN(Cc2ccccc2)CC1,–,22.4 µM (active)
COc1cc(CNC2CCCC2)c(Br)cc1OCc1ccccc1,4.19%,–
CC(C)Nc1ncnc2c1nnn2Cc1ccccc1,–,12.6 µM (active)
COc1cccc(NC(=O)CN(C)C(C)C(=O)Nc2ccc(C#N)cc2)c1 (stereo not drawn),1.94%,–
CC(=O)n1cc([C@@H]2C=C(C(=O)N3CCN(Cc4ccc5c(c4)OCO5)CC3)O[C@H](OCc3ccc(CO)cc3)C2)c2ccccc21,–,25.1 µM (active)
CC1=C2[C@@H](O)[C@H]([C@@H](C)C(=O)NCCC(C)C)CC[C@@]2(C)C=CC1=O,3.98%,–
CCC(C(=O)Nc1ccc2c(c1)OCCO2)c1ccccc1 (stereo not drawn),-4.94%,–
COCC(C)NC(=O)COc1nncc2ccccc12 (stereo not drawn),2.02%,–
CCc1nc2sc(C(=O)O)c(N)c2c2c1CCCC2,5.87%,–
CCCNC(=O)CN(Cc1ccccc1F)S(=O)(=O)c1ccc(C)cc1,-8.44%,–
COC(=O)c1ccccc1NC(=S)NC(=O)c1ccccc1F,-1.81%,–
Nc1nc2c(ncn2[C@@H]2O[C@H](COP(=O)(O)OP(=O)(O)OP(=O)(O)O)[C@@H](O)C2O)c(=O)[nH]1 (stereo partly drawn),4.41%,–
N/C(=N\OC(=O)Cc1ccccc1[N+](=O)[O-])c1ccc(Br)cc1,-19.8%,–
CCCCC[C@H](O)/C=C/[C@@H]1[C@@H](CC(=O)CCC(=O)O)[C@@H](O)C[C@H]1O,3.43%,–
COc1ccc(/C=N/NC(=O)c2cccc(C(F)(F)F)c2)cc1,143%,–
Cc1ccc(N2C(=O)CC(Sc3ncn[nH]3)C2=O)cc1 (stereo not drawn),–,11.2 µM (active)
Cc1ccc(S(=O)(=O)N2CCOCC2)cc1NC(=O)CSc1nnc(N)s1,4.41%,–
CC(=O)C1=C(O)C(=O)N(c2cccnc2)C1c1ccc([N+](=O)[O-])cc1 (stereo not drawn),–,20 µM (active)
CCCOc1ccc(NC(=O)CC2C(=O)N(C)C(=S)N2Cc2ccc3c(c2)OCO3)cc1 (stereo not drawn),4.02%,–
C=CCn1cnc2scc(-c3ccccc3)c2c1=O,0.35%,–
CCc1nnc(NS(=O)(=O)c2ccc(NS(=O)(=O)c3ccccc3)cc2)s1,15.8%,–

SMILES,"activity, negative = inhibition",Potency
Cc1c(NC(=O)/C=C/C(=O)O)cccc1[N+](=O)[O-],–,25.1 µM (active)
CCCCn1c(N)c(N2CCOCC2)c(=O)n(CC(=O)NCCc2ccccc2)c1=O,8.85%,–
CC1COc2ccccc2N1C(=O)c1cccnc1Cl (stereo not drawn),-3.66%,–
COc1cc(NC(=S)NNC(=O)CC(C)C)c(OC)cc1Cl,–,25.1 µM (active)
COc1ccc(C(=O)Nc2cccnc2)cc1C(=O)Nc1cccnc1,8.94%,–
CCC(C)Sc1nc2c(c(=O)[nH]c(=O)n2C)n1CC(O)COc1cccc2ccccc12 (stereo not drawn),–,25.1 µM (active)
Cc1ccc(CC(=O)Nc2cccc(C#N)c2)cc1,-3.78%,–
COc1ccc2c(c1)C(c1cccs1)=NNC(c1cccnc1)=N2,-17.1%,–
Cc1oc(-c2ccccc2Cl)[n+]([O-])c1C,–,22.4 µM (active)
COc1ccc(CCN=C2SCC(=O)N2Cc2ccccc2)cc1OC,-6.04%,–
S=C(NN=C1CCN(Cc2ccccc2)CC1)NC1CCCCC1,-10.8%,–
COc1cccc(C(=O)N2CCCC(CCC(=O)NCc3ccc(F)c(F)c3)C2)c1 (stereo not drawn),-7.32%,–
O=C1N=C(N2CCOCC2)S/C1=C\C=C/c1ccccc1,0.576%,–
COc1ccccc1OCc1ccc(C(=O)N2CCN(C)CC2)o1,0.393%,–
Fc1ccc(Cn2nnnc2C(c2cccs2)N2CCCCCC2)cc1 (stereo not drawn),–,7.94 µM (active)
CCn1c(COc2ccc(OC)cc2)nnc1SCC(=O)Nc1cc(OC)ccc1OC,-3.3%,–
CC(=O)Nc1nc2ccccc2n1Cc1ccc(C)cc1,0.717%,–
O=C(O)C(c1ccccc1)C1(O)CCCCC1 (stereo not drawn),9.96%,–
S=C(NCCc1ccccc1)NCC1CCCO1 (stereo not drawn),4.66%,–
Oc1ccc(N=Cc2sc3ccccc3c2Cl)cc1,–,15 µM (active)
CCOC(=O)N/N=C/c1cccnc1,14.9%,–
Cc1cccc(N2C(=O)c3cccnc3C2=O)c1,2.24%,–
